Compound activity deposited in PubChem by National Center for Advancing Translational Sciences (NCATS).
GLP-1R agonist: activates the human GLP-1 receptor; P43220; HEK293 GLP-1R CRE-luciferase, luminescence, 4-6 h; cells express a hypersensitive GLP-1R form; Potency, µM (highest dose often 45.6 µM), inactives show top-dose activation, usual class: activators; actives 0.007% (n = 380,000); AID 624172; note: potency is the fitted concentration of half-maximal effect; % of control where 0% means no effect
D3 antag: blocks the human D3 dopamine receptor | max response, negative = inhibition, % | AID 652054 | D3R cells, DiscoveRx beta-arrestin luminescence, antagonist mode; stronger effect = lower value | actives 2.5% (n = 360,000) | P35462; in the data active = max response below about -50%; inconclusive = no clear call, values can overlap the other calls; note: % is set by controls: 0 for no effect and ±100 for the full control effect
Target sequence (P35462 whole entry, looked up): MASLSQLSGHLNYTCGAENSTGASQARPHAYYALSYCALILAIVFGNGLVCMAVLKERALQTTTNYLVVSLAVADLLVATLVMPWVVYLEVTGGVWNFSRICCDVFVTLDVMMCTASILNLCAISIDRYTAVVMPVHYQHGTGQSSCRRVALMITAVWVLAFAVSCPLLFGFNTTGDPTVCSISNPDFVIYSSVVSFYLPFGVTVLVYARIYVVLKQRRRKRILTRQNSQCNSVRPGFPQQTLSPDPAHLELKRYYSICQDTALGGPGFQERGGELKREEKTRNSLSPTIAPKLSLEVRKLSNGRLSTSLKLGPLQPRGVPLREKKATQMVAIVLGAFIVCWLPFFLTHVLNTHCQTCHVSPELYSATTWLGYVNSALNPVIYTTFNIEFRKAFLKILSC
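Cells plated overnight at 1500 cells/well, then exposed to library compounds with dopamine controls for 90 minutes at 37 degrees C. DiscoveRx reagent added for 30–60 minutes at room temperature; luminescence read, quantitative HTS format.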
GLP1R inv ag: acts as inverse agonist at human GLP-1 receptor | HEK293 GLP-1R CRE-luciferase, luminescence, 24 h; GLP-1R form is constitutively active | Potency, µM (series often up to 38.3 µM), without a hit: at the top dose activity change, negative = inhibition, usual class: inhibitors | actives 1.6% (n = 410,000) | AID 624417; note: potency is the fitted concentration of half-maximal effect; % is set by controls: 0 for no effect and ±100 for the full control effect; nearly all actives have a fitted effect of over 55% in size
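Luminescence readout: a drop in cAMP-driven luciferase signal flags inverse agonism at a constitutively active GLP-1R stably expressed in HEK293. Compound exposure lasted 24 hr at 37 deg C, 5% CO2.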
D3 ag: agonists of human D3 dopamine receptor; P35462; D3R DiscoveRx beta-arrestin cells, luminescence, 90 min; max activation, %; actives 0.58% (n = 410,000); in the data active = max activation above about 30%; note: 0% is about no effect
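Cells at 1500/well, incubated overnight, then treated with pinned compounds (dopamine as control) for 90 min at 37 degrees C. DiscoveRx reagent added for 30 - 60 minutes at room temperature; luminescence read.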
Starred values were filed as active, the others as inactive; u = inconclusive; x = not tested or not shown. Only some compounds are listed: those with a hit (about 4.3% of all), similar ones and a draw of the others. Unless noted, calls come from the whole dose curve; as a rule, active = well fitted curve in the direction sought with a large enough effect; inconclusive = small, poorly fitted or top-dose-only effect, or another doubt; inactive = no such curve, though single readings can be large; an effect the other way counts as inactive or inconclusive.

SMILES	GLP-1R agonist	D3 antag	GLP1R inv ag	D3 ag
COc1ccc(C2(O)CCN(CCCCOc3ccccc3)CC2)cc1	-6.1%	-90.0*	0.0%	-34.4
CCN1CCCC1CNC(=O)c1ccc(Sc2ccc(F)cc2)c([N+](=O)[O-])c1 (configuration not stated)	10.4%	-76.7*	u	-7.7
O=C(c1ccc(Cl)c(S(=O)(=O)N2CCc3ccccc32)c1)N1CCN(c2ccccc2O)CC1	-13.8%	27.3	u	-3.3
COc1cc(OC)cc(C(=O)Nn2c(C)nc3ccccc3c2=O)c1	-4.4%	9.5	6.5%	2.9
CCc1nn(CC(=O)NCCN(CC(C)C)CC(C)C)c(=O)c2cc3sc(C)cc3n12	x	x	-13.2%	3.5
Cn1c(CCN2CCCCC2)nc2cc(NS(=O)(=O)c3ccccc3)ccc21	20.1%	-10.9	1.6%	-10.4
COc1cc(/C=C/C(=O)c2ccc([N+](=O)[O-])o2)ccc1O	-3.2%	-98.0*	3.8%	-31.4
O=C1CCCc2c1[nH]c1ccc(CN3CCCCC3)cc21	4.1%	-53.8*	2.7%	-77.7
CCOC(=O)c1cc(-c2ccc(OC)cc2)n(CCC(=O)NCCc2ccccc2)c1C	x	x	u	-12.5
O=C(Nc1ccn(CCCNCC(c2ccccc2)c2ccccc2)c(=O)n1)OCc1ccccc1	5.6%	-29.7	u	-8.1
O=C(CC1CCCC1)NCCS(=O)(=O)N1CCN(c2ccccc2)CC1	-2.9%	-4.1	-25.9%	-2.8
O=C(Oc1c(-c2ccccc2)oc2ccccc2c1=O)c1ccccc1	-1.2%	4.5	5.01µM*	2.6
COc1ccc(C(=O)c2oc3ccccc3c2NC(=O)c2cc(=O)c3ccc(C)cc3o2)cc1Cl	x	x	0.9%	-1.0
COc1ccccc1N1CCN(CC(O)COc2c(OC)cccc2OC)CC1 (configuration not stated)	-11.1%	-98.8*	-16.3%	-6.7
Fc1ccc(CSc2nnc(Cc3sc(-c4ccccc4)nc3-c3ccccc3)o2)cc1	20.3%	0.6	12.3%	-7.2
CC(=O)Nc1nc(NCc2ccccc2Cl)n(-c2ccccc2)n1	3.4%	-11.9	-2.2%	1.8
CN(C(=O)c1cccc(NC(=O)Cc2cccc([N+](=O)[O-])c2)c1)C1CCCC1	9.4%	-75.2*	u	-19.3
Cc1ccc(OCCNCc2ccccc2)c(C)c1	28.9%	-69.9*	u	-10.4
O=C(CCSc1ccc(Cl)cc1)c1ccco1	2.1%	5.8	u	1.7
O=C(NCC(c1ccco1)N1CCCC1)c1cc2ccccc2s1 (configuration not stated)	-5.0%	-59.4*	u	-19.1
Cc1[nH]nc(SCC(=O)N2CCC(C)CC2)c1[N+](=O)[O-]	-10.5%	-50.8*	2.7%	-2.3
Cc1ccc(NC(=O)CCn2nc(C)c(S(=O)(=O)N3CCCCC3)c2C)cc1Cl	x	x	-29.0%	-8.2
COc1cc(C#Cc2c(-c3cncn3C)n(C)c3ccc(-c4ccc(CN5CCOCC5)cc4)cc23)cc(OC)c1	3.1%	132.2	-5.5%	56.8*
C/C(=N\N=C(N)N)c1ccc(Cl)c(Cl)c1	-2.2%	-10.0	8.91µM*	-7.8
CC(C)CC(N)c1csc(NC(=O)Nc2ccccc2C(C)C)n1 (configuration not stated)	4.5%	41.6	10µM*	-7.3
SMILES	GLP-1R agonist	D3 antag	GLP1R inv ag	D3 ag
O=C(NCC1CCCO1)c1ccc(F)c2ccccc12 (configuration not stated)	8.3%	1.8	7.7%	0.2
Cc1ccc(Nc2nc(C(=O)N3CCC(C(=O)NCc4ccccc4)CC3)cs2)cc1	14.1%	0.2	u	2.7
CC1CCCC(C)N1CCCNC(=O)c1cc2c(s1)-c1ccccc1OC2 (configuration not stated)	4.9%	u	2µM*	-23.2
CC(Oc1cccc(Cl)c1)C(=O)Nc1cc(S(=O)(=O)N2CCOCC2)ccc1N1CCCCC1 (configuration not stated)	16.7%	1.7	10µM*	11.2
COc1ccc(C(=O)NC2CCCN(Cc3ccc(Cl)cc3)C2)c(OC)c1 (configuration not stated)	11.9%	u	7.94µM*	-14.9
CN1CCC(=C2c3ccccc3C(O)c3ccccc32)CC1 (configuration not stated)	-6.4%	-79.6*	-21.5%	2.3
COC(=O)c1scc(-c2ccc(C)cc2)c1S(=O)(=O)Nc1cccc(Cl)c1C	x	x	10µM*	-3.1
CCc1ncn(CCc2ccccc2OC)c1C(C)C	1.3%	-23.8	-28.2%	-16.5
CCCCCCCCCCCCCCCCCCO	1.6%	x	x	12.6
Cc1nn(C)cc1C=NCCOCc1ccccc1	-4.9%	-12.7	0.9%	1.6
CO/N=C(/C(=O)N[C@@H]1C(=O)N2C(C(=O)O)=C(CSC(=O)c3ccco3)CSC12)c1csc(N)n1 (some centres not stated)	2.3%	x	x	x
COc1cccc(CNC(=O)CN2N=C(c3ccc(C)cc3)CCC2=O)c1	x	x	0.0%	32.9*
OC1(c2ccc(OC(F)F)cc2)CSC(=Nc2cccnc2)N1Cc1ccco1 (configuration not stated)	11.1%	93.2	u	57.1*
CCC(C(=O)Nc1cccc(S(=O)(=O)N(C)c2ccccc2)c1)c1ccccc1 (configuration not stated)	-3.4%	0.0	7.08µM*	-19.8
NC(N)=N/N=C/c1cccc(Cl)c1Cl	0.4%	-1.9	10µM*	-16.0
CC(=O)Nc1ccc(N(C(=O)Cn2nnc3ccccc32)C(C(=O)NCc2ccccc2)c2ccc(C)cc2)cc1 (configuration not stated)	x	x	-3.2%	-9.3
COc1ccc(CNC(=O)c2cccc(NC(=O)c3ccccc3)c2)cc1	17.1%	-4.8	u	10.4
CC(C)c1cc(C(N)=O)c(NC(=O)C2CCC2)s1	25.3%	-9.0	-8.7%	36.5*
COc1ccccc1C(CNC(=O)c1cccc(S(=O)(=O)Nc2ccc(C)cc2)c1)N1CCCC1 (configuration not stated)	-4.5%	-8.5	5.62µM*	-18.7
CCOC(=O)C1CCN(CCCSc2ccccc2)CC1	-2.2%	u	11.0%	-8.3
C=CCc1cc(OC)ccc1OCCOCCC(C(=O)OCC)C(=O)OCC	-0.1%	2.0	4.3%	6.6
Cc1c(NC(=O)Nc2ccc(Cl)c(C(F)(F)F)c2)c(=O)n(-c2ccccc2)n1C	x	x	-10.5%	-11.0
Cc1ccc(CN(C(=O)COc2ccccc2[N+](=O)[O-])c2ccccn2)o1	x	x	-14.3%	38.3*
